Results published in the supplement of paper PMC3545927.
The list shows a part of the results. No count for the full screen is at hand.

Biological target: furin, P09958
Assay: furin cleavage Z-score vs untreated control; higher = more cleavage, active = 3.5 or more, inactive = 1 or less, 8 variable residues between constant flanks
How it was run: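 The cleavage Z-score was derived for purified furin acting on 8-mer peptides held on magnetic beads and fused to a cDNA oligonucleotide. Digests lasted 7.5, 15 or 30 min at 1:10 enzyme:substrate in 50 mM HEPES pH 7.5 with CaCl2 and NaCl. Sequencing counts of released DNA, log-transformed against furin-free reactions, were lowess-adjusted and scaled by median absolute deviation.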

furin, P09958, sequence (P09958 whole entry): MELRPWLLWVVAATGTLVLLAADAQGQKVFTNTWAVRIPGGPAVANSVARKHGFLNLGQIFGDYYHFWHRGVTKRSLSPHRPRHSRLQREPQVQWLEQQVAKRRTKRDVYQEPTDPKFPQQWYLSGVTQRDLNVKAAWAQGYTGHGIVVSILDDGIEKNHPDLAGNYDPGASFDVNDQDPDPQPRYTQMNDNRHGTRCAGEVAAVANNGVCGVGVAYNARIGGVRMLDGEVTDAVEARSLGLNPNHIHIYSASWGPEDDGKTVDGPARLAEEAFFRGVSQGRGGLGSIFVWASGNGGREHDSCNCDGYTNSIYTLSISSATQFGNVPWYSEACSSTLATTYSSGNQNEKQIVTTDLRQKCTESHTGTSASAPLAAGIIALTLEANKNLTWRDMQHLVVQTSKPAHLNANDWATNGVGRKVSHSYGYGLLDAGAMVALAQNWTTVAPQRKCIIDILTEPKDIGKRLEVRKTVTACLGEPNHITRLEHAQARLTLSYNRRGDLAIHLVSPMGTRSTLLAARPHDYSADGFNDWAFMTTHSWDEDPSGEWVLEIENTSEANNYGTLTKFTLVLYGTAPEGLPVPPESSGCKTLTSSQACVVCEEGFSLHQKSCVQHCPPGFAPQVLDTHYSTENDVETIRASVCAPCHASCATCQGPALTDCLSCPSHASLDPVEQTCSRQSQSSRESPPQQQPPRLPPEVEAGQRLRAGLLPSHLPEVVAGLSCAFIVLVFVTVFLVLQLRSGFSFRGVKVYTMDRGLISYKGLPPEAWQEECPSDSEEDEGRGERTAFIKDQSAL

Sequence | furin cleavage Z-score (7.5 min) | furin cleavage Z-score (15 min) | furin cleavage Z-score (30 min)
CAISQAEAALAGNASASA [HC531] | -1.47 (inactive) | -0.433 (inactive) | -1.7 (inactive)
CAVVCCIMSYAGNASASA [HC105] | 1.49 | 0.708 (inactive) | 1.08
CAYRGRHRRFAGNASASA [FS-152] | 5.94 (active) | 6.27 (active) | 6.98 (active)
CAYRGRCRKSAGNASASA [FS-923] | 0.471 (inactive) | 1.55 | 0.866 (inactive)
CAHTQRNRRSAGNASASA [FS-799] | 11.3 (active) | 12.6 (active) | 10.4 (active)
CAKLRRNRRSAGNASASA [FS-1221] | 5.36 (active) | 6.08 (active) | 4.35 (active)
CATAQGMKRSAGNASASA [FS-725] | 1.25 | 1.19 | -0.124 (inactive)
CATVSGFVSLAGNASASA [HC358] | 0.667 (inactive) | -0.762 (inactive) | 1.14
CAEDEVPCHRAGNASASA [HC2451] | 1.14 | 0.677 (inactive) | 1.09
CAPLTRSKRDAGNASASA [FS-700] | 15 (active) | 15 (active) | 10.2 (active)
CAPRAKVKREAGNASASA [FS-281] | 11.8 (active) | 10.8 (active) | 7.73 (active)
CAQGYKVLVLAGNASASA [HC784] | -0.106 (inactive) | -0.421 (inactive) | -0.768 (inactive)
CATRSRSERDAGNASASA [FS-884] | 2.38 | 3.17 | 0.745 (inactive)
CANRERSKRDAGNASASA [FS-182] | 13.6 (active) | 14.6 (active) | 10.7 (active)
CAGGGRSKRDAGNASASA [FS-997] | 12.9 (active) | 11.9 (active) | 8.83 (active)
CANWAKVLVVAGNASASA [HC344] | 0.338 (inactive) | -0.0162 (inactive) | 1.26
CAPLTNSRGEAGNASASA [HC1503] | -0.174 (inactive) | -0.452 (inactive) | 1.07
CATRCHCGAEAGNASASA [HC1174] | -0.133 (inactive) | -0.874 (inactive) | -0.744 (inactive)
CAHDSPDAELAGNASASA [HC1270] | -0.658 (inactive) | -0.493 (inactive) | -0.66 (inactive)
CAVVCCSMCYAGNASASA [HC2080] | 0.362 (inactive) | -0.833 (inactive) | 2.39
CAPRALRKRDAGNASASA [FS-1603] | 9.96 (active) | 9.61 (active) | 8.35 (active)
CAREKKADRDAGNASASA [FS-2913] | 0.241 (inactive) | -0.361 (inactive) | -1.01 (inactive)
CAQEVRSKRDAGNASASA [FS-622] | 14.6 (active) | 15.6 (active) | 10.9 (active)
CAQWHLSKRDAGNASASA [FS-485] | 0.736 (inactive) | 2.32 | 1.82
CAKERRSKRDAGNASASA [FS-934] | 12.1 (active) | 12.8 (active) | 8.75 (active)
CASTPCSLHLAGNASASA [HC2525] | 0.933 (inactive) | 1.1 | 1.05
CAEMPCHRPSAGNASASA [HC2326] | 0.275 (inactive) | 1.07 | -0.483 (inactive)
